Inconclusive results are not listed. The source made the active and inactive calls. Unless noted, the call rests on the fitted dose curve; in most records, active means well fitted curve in the direction sought with a large enough effect; inconclusive means small, poorly fitted or top-dose-only effect, or another doubt; inactive means no such curve, though single readings can be large; an effect the other way counts as inactive or inconclusive.
Tests used:
[1] = Cell Viability - HepG2 (AID 433; calls by dose curve;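 further: potency means the concentration at half of the fitted maximal effect; potency for ATP loss meaning cytotoxicity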); conditions: qHTS
How it was run: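 Cytotoxicity is scored as loss of intracellular ATP in HepG2 cells exposed to compounds for 40 h. Concentration-response curves, normalized to DMSO and 100 uM tamoxifen, give AC50 values.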

[2] = Cell Viability - Mesenchymal (AID 546); conditions: mesenchymal cells viability, qHTS; activity change, negative = cytotoxicity: at 91.7 µM (top of the series);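 further: cells exposed to compound for 40 hours before reading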; further: potency means the concentration at half of the fitted maximal effect;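 on activity change, negative = cytotoxicity: 0% = DMSO only and -100% = 100 µM tamoxifen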
How it was run: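 Normal human renal glomerulus-derived kidney mesenchymal cells, 1000 per well in complete medium, were treated with compounds for 40 hr at 37 °C. Viability was read as intracellular ATP by CellTiter-Glo luminescence; AC50 values came from Hill-equation fits of qHTS concentration-response data.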

[3] = Cell Viability - LYMP1-003 - Assay at 40 hr (AID 964); conditions: LYMP1-003 lymphoblastoid viability; series mostly up to 92.2 µM; further: nearly all actives have a fitted effect of over 60% in size; further: potency means the concentration at half of the fitted maximal effect
How it was run: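 LYMP1-003 human lymphoblastoid cells, 2500/well, preincubated 5 h at 37 C, then treated with compound for 40 h at 37 C. Intracellular ATP read by CellTiter-Glo luminescence after 30 min at room temperature; AC50 from Hill-equation fits.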

[4] = Cell Viability - LYMP2-017 (AID 972); conditions: LYMP2-017 lymphoblastoid cell viability; series mostly up to 92.2 µM; further: nearly all actives have a fitted effect of over 55% in size; further: potency means the concentration at half of the fitted maximal effect; on activity change, negative = cytotoxicity: on the % scale 0 is the no-effect control and ±100 the full control effect
How it was run: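 LYMP2-017 human lymphoblastoid cells (2500/well) settled 5 hr at 37 C, then exposed to compound 24 hr at 37 C in complete medium. Viability taken as intracellular ATP by CellTiter-Glo luminescence after 30 min at RT; AC50 from Hill fits.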

[5] = Cell Viability - LYMP2-021 (AID 974); conditions: LYMP2-021 lymphoblastoid cells viability; series mostly up to 92.2 µM;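 further: compound exposure lasts 24 hours at 37 °C; nearly all actives have a fitted effect of over 55% in size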; further: potency means the concentration at half of the fitted maximal effect; on activity change, negative = cytotoxicity: on the % scale 0 is the no-effect control and ±100 the full control effect
How it was run: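 Human lymphoblastoid LYMP2-021 cells, 2500/well in complete medium, treated 24 hours at 37 C. Intracellular ATP by CellTiter-Glo luminescence (30 min, RT); AC50 from Hill fits of concentration-response.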

[6] = Cell Viability - LYMP2-023 (AID 975); conditions: LYMP2-023 lymphoblastoid cell viability; series mostly up to 92.2 µM; further: nearly all actives have a fitted effect of over 55% in size; further: potency means the concentration at half of the fitted maximal effect;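 on activity change, negative = cytotoxicity: cellular ATP measured by luciferase luminescence as viability proxy; plate controls were DMSO only for no effect and 92 µM tetraoctylammonium bromide control for full effect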
How it was run: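 LYMP2-023 human lymphoblastoid cells, 2500/well, preincubated 5 hr at 37 C, then compound-treated 24 hr at 37 C in complete medium. CellTiter-Glo luminescence (ATP) after 30 min at room temperature; AC50 from Hill-equation fits; tetraoctylammonium bromide positive control.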

[7] = Cell Viability - LYMP2-025 (AID 976); conditions: LYMP2-025 lymphoblastoid cell viability; series mostly up to 92.2 µM;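 further: plate controls were DMSO only for no effect and tetraoctylammonium bromide control for full effect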
How it was run: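 Human lymphoblastoid LYMP2-025 cells, 2500/well, exposed 24 h at 37 C in complete medium in 1536-well qHTS. Viability as cellular ATP by CellTiter-Glo luminescence; AC50 from Hill fits of concentration-response data.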

[8] = Cell Viability - LYMP2-002 (AID 977); conditions: LYMP2-002 lymphoblastoid cell viability, qHTS; series mostly up to 92.2 µM;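 further: plate controls were DMSO only for no effect and 92 µM tetraoctylammonium bromide for full effect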
How it was run: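 Luminescent ATP readout (CellTiter-Glo, 30 min room temperature) after 24 h compound exposure at 37 C of a human lymphoblastoid line, 2500 cells/well. AC50 values derived by standard Hill fitting of qHTS concentration-response data.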

[9] = Cell Viability - LYMP2-014 (AID 983); conditions: LYMP2-014 lymphoblastoid cells, viability qHTS; series mostly up to 92.2 µM; further: nearly all actives have a fitted effect of over 50% in size; further: potency means the concentration at half of the fitted maximal effect;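 on activity change, negative = cytotoxicity: plate controls were DMSO only for no effect and 92 µM tetraoctylammonium bromide for full effect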
How it was run: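 LYMP2-014 human lymphoblastoid cells, 2500/well, treated 24 h at 37 C in complete medium; viability by CellTiter-Glo ATP luminescence after 30 min at room temperature. AC50 from Hill fits of qHTS concentration-response; tetraoctylammonium bromide positive control.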

[10] = Cell Viability - LYMP2-016 (AID 984); conditions: LYMP2-016 lymphoblastoid cell viability, qHTS; series mostly up to 92.2 µM; further: nearly all actives have a fitted effect of over 55% in size; further: potency means the concentration at half of the fitted maximal effect; on activity change, negative = cytotoxicity: on the % scale 0 is the no-effect control and ±100 the full control effect
How it was run: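 Acute toxicity in a Coriell human lymphoblastoid line is scored as loss of intracellular ATP over 24 h of treatment in complete medium. CellTiter-Glo signal is fitted across concentrations with the Hill equation to give AC50.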

[11] = Cell Viability - LYMP2-018 (AID 985); conditions: LYMP2-018 lymphoblastoid cells, viability (qHTS); series mostly up to 92.2 µM;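 further: compound exposure lasted 24 hr at 37 °C; nearly all actives have a fitted effect of over 50% in size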; further: potency means the concentration at half of the fitted maximal effect;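 on activity change, negative = cytotoxicity: plate controls were DMSO only for no effect and tetraoctylammonium bromide at 92 µM for full effect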
How it was run: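 Human lymphoblastoid LYMP2-018 cells, 2500/well, settled 5 hr at 37 C then exposed to compound 24 hr at 37 C; intracellular ATP measured by CellTiter-Glo luminescence. AC50 from Hill-equation concentration-response fits.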

[12] = Cell Viability - LYMP2-020 (AID 986); conditions: series mostly up to 92.2 µM; further: nearly all actives have a fitted effect of over 55% in size; further: potency means the concentration at half of the fitted maximal effect
How it was run: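 Human lymphoblastoid LYMP2-020 cells (2500/well) preincubated 5 h at 37 C, then treated 24 h at 37 C. Viability measured as intracellular ATP by CellTiter-Glo luminescence after 30 min at room temperature; AC50 from Hill fits.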

[13] = Cell Viability - LYMP1-002 - Assay at 40 hr (AID 994); conditions: LYMP1-002 lymphoblastoid cell viability; series mostly up to 92.2 µM; further: nearly all actives have a fitted effect of over 60% in size; further: potency means the concentration at half of the fitted maximal effect
How it was run: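 LYMP1-002 human lymphoblastoid cells (2500/well, complete medium) were treated with compounds for 40 hr at 37 C. Intracellular ATP was measured by CellTiter-Glo luminescence, and AC50 values came from Hill-equation fits of concentration-response data; tetraoctylammonium bromide was the positive control.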

[14] = qHTS assay for small molecule antagonists of retinoid X receptor alpha signaling (AID 588546; active means well fitted inhibition curve with a large enough effect in the signal ratio, with a control signal flat, not every such curve was filed as active; the % refers to the signal ratio; further: potency means the concentration at half of the fitted maximal effect;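 on max response: cells stimulated with 9-cis-retinoic acid as agonist; on the % scale 0 is the no-effect control and ±100 the full control effect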); conditions: HEK293T RXRa-UAS-bla, beta-lactamase ratio, antagonist mode; measured here: W530 green channel, cytotoxicity proxy
How it was run: (§1)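 Beta-lactamase reporter inhibition, read as CCF4 fluorescence ratio (ex 405, em 460/530 nm) after 2 h at RT. HEK293T UAS-bla cells, 2500/well, were stimulated with 9-cis-RA at 500 or 100 nM final alongside test compound for 18 h at 37 C.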

[15] = target: Retinoic acid receptor RXR-alpha (Homo sapiens) (UniProt P19793); assay: as above; conditions: HEK293T RXRa-UAS-bla, beta-lactamase ratio, antagonist mode
How it was run: as §1

[16] = qHTS assay for environmental chemicals that activate the Aryl hydrocarbon Receptor (AhR) signaling pathway (AID 651777); conditions: 1A2-DRE human hepatoma cells, luciferase, 24 h; activation: stronger effect = higher value; further: nearly all actives have a fitted effect of over 15% in size; further: potency means the concentration at half of the fitted maximal effect; on activation: % of control where 0% means no effect
How it was run: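 Human hepatoma 1A2-DRE cells stably carrying a DRE/CYP1A2 promoter–luciferase reporter, 1,200 cells/well, exposed to compound 24 hr at 37 C. Luciferase read by One-Glo luminescence after 30 min at room temperature; increased signal marks AhR activation.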

[17] = Cell Viability - LYMP2-013 (AID 970); conditions: LYMP2-013 lymphoblastoid cells viability; series mostly up to 92.2 µM; further: nearly all actives have a fitted effect of over 55% in size; further: potency means the concentration at half of the fitted maximal effect
How it was run: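 Human lymphoblastoid LYMP2-013 cells, 2500/well, treated 24 h at 37 C in complete medium; viability as intracellular ATP by CellTiter-Glo luminescence after 30 min. AC50 from Hill fits of qHTS concentration-response.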

[18] = Cell Viability - LYMP2-012 (AID 982); conditions: LYMP2-012 lymphoblastoid cell viability qHTS; series mostly up to 92.2 µM; further: potency means the concentration at half of the fitted maximal effect;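 on activity change, negative = cytotoxicity: 0% = DMSO only and full loss = 92 µM tetraoctylammonium bromide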
[19] = Cell Viability - LYMP2-022 (AID 987); conditions: LYMP2-022 lymphoblastoid cell viability; series mostly up to 92.2 µM; further: nearly all actives have a fitted effect of over 55% in size; further: potency means the concentration at half of the fitted maximal effect
How it was run: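 LYMP2-022 lymphoblastoid cells (2500/well, complete medium) were treated with compounds for 24 hours at 37 C; intracellular ATP was then read by CellTiter-Glo luminescence after 30 min at room temperature. AC50 values were derived from Hill-equation fits.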

[20] = Cell Viability - LYMP2-024 (AID 988); conditions: LYMP2-024 lymphoblastoid cell viability; series mostly up to 92.2 µM; further: nearly all actives have a fitted effect of over 60% in size; further: potency means the concentration at half of the fitted maximal effect;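 on activity change, negative = cytotoxicity: plate controls were DMSO only for no effect and 92 µM tetraoctylammonium bromide for full effect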
How it was run: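 Human lymphoblastoid LYMP2-024 cells (2500/well) rested 5 hr, then treated with compound for 24 hr at 37 C in complete medium. Viability was measured as intracellular ATP by CellTiter-Glo luminescence. AC50 values came from Hill-equation fits.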

Sequence of Retinoic acid receptor RXR-alpha (Homo sapiens) (P19793 whole entry, looked up): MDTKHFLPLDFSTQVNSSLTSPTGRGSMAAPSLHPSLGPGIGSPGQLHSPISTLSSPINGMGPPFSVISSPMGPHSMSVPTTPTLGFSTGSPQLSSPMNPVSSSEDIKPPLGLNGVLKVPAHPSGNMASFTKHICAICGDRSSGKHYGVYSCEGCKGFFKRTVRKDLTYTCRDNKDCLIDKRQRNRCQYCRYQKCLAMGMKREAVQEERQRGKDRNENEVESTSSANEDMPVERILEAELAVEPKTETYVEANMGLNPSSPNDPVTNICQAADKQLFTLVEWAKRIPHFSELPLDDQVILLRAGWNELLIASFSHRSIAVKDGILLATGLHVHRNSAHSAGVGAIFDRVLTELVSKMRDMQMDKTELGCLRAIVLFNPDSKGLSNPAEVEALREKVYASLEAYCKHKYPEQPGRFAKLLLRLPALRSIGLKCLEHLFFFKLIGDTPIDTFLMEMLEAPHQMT

O=C1c2ccccc2C(=O)C1(O)O
inactive: Potency [1] > 92 µM | Potency [2] | Potency [3] | Potency [4] | Potency [5] | Potency [6] | Potency [7] | Potency [8] | Potency [9] | Potency [10] | Potency [11] | Potency [12] | Potency [13] | max response [15] 29.7% | activation [16] -0.0089%
-5.61%: max response [14]

O=C(Cl)c1ccc([N+](=O)[O-])cc1
-4.54%: max response [14]
inactive: Potency [1] > 92 µM | Potency [2] | Potency [3] | Potency [17] | Potency [4] | Potency [5] | Potency [6] | Potency [7] | Potency [8] | Potency [18] | Potency [9] | Potency [10] | Potency [11] | Potency [12] | Potency [19] | Potency [20] | Potency [13] | max response [15] 11.8%

CC1=C(/C=C/C(C)=C/C=C/C(C)=C/C=O)C(C)(C)CCC1
-0.803%: max response [14]
active: Potency [2] 31.6 µM | Potency [3] 50.1 µM | Potency [17] 50.1 µM | Potency [4] 39.8 µM | Potency [5] 50.1 µM | Potency [6] 50.1 µM | Potency [18] 50.1 µM | Potency [9] 50.1 µM | Potency [10] 50.1 µM | Potency [11] 39.8 µM | Potency [19] 39.8 µM | Potency [20] 39.8 µM | Potency [13] 50.1 µM
inactive: max response [15] -29.6% | activation [16] 4.9%

CC/C=C/C/C=C/C/C=C/CCCCCCCC(=O)OCC
inactive: Potency [1] > 92 µM | Potency [2] | activation [16] 0.56%
active: Potency [17] 50.1 µM | Potency [4] 31.6 µM | Potency [5] 50.1 µM | Potency [6] 39.8 µM | Potency [18] 39.8 µM | Potency [9] 50.1 µM | Potency [10] 39.8 µM | Potency [11] 31.6 µM | Potency [12] 39.8 µM | Potency [19] 25.1 µM | Potency [20] 25.1 µM

Cc1cc2nc(N)sc2cc1C
inactive: Potency [3] | Potency [17] | Potency [4] | Potency [5] | Potency [6] | Potency [7] | Potency [8] | Potency [18] | Potency [9] | Potency [10] | Potency [11] | Potency [12] | Potency [19] | Potency [20] | Potency [13] | max response [15] 9.41%
0.388%: max response [14]

CCN(CC)c1ccc(N)cc1
inactive: Potency [2] | Potency [7] | max response [15] -16.2%
9.43%: max response [14]
active: Potency [19] 39.8 µM | Potency [16] 44.7 µM

Cc1c2ccccc2c(C)c2c1ccc1ccccc12
-10.9%: max response [14]
inactive: Potency [2] | Potency [17] | Potency [5] | Potency [6] | Potency [7] | Potency [8] | Potency [18] | Potency [9] | Potency [10] | Potency [11] | Potency [12] | Potency [19] | Potency [20]
active: Potency [15] 8.91 µM

CN(C)c1ccc(C(=N)c2ccc(N(C)C)cc2)cc1
active: Potency [1] 57 µM | Potency [18] 39.8 µM | Potency [9] 39.8 µM | Potency [11] 39.8 µM | Potency [12] 39.8 µM | Potency [19] 25.1 µM | Potency [20] 39.8 µM
inactive: activation [16] 13.1%

Cc1cc(-c2ccc(N=Nc3cc(S(=O)(=O)O)c4ccccc4c3N)c(C)c2)ccc1N=Nc1cc(S(=O)(=O)O)c2ccccc2c1N
inactive: Potency [19] | max response [15] 0.921% | activation [16] 0.307%
-6.21%: max response [14]

Oc1ccc(O)c2c(O)cccc12
-12.8%: max response [14]
active: Potency [4] 50.1 µM | Potency [5] 50.1 µM | Potency [11] 50.1 µM | Potency [19] 50.1 µM | Potency [20] 50.1 µM
inactive: Potency [1] > 92 µM | Potency [2] | Potency [3] | Potency [7] | Potency [13] | max response [15] -1.49%

CCN(CC)c1ccc2c(C)cc(=O)oc2c1
inactive: Potency [1] > 92 µM | Potency [2] | Potency [3] | Potency [17] | Potency [4] | Potency [5] | Potency [6] | Potency [7] | Potency [8] | Potency [18] | Potency [9] | Potency [10] | Potency [11] | Potency [12] | Potency [19] | Potency [20] | Potency [13] | activation [16] 6.67%

S=C(NC1CCCCC1)NC1CCCCC1
inactive: Potency [2] | Potency [3] | Potency [17] | Potency [4] | Potency [5] | Potency [6] | Potency [7] | Potency [8] | Potency [18] | Potency [9] | Potency [10] | Potency [11] | Potency [12] | Potency [19] | Potency [20] | Potency [13] | max response [15] -14.3% | activation [16] 5.57%
-2.99%: max response [14]

O=C=Nc1ccc(Cl)c(Cl)c1
active: Potency [15] 14.1 µM
26.4%: max response [14]

c1ccc(Nc2cccc3ccccc23)cc1
1.85%: max response [14]
inactive: Potency [1] > 92 µM | Potency [2] | Potency [3] | Potency [17] | Potency [4] | Potency [5] | Potency [6] | Potency [7] | Potency [8] | Potency [18] | Potency [9] | Potency [10] | Potency [11] | Potency [12] | Potency [19] | Potency [20] | Potency [13] | max response [15] -23.3%

Nc1ccc(N)c(Cl)c1
4.58%: max response [14]
inactive: Potency [1] > 92 µM | Potency [2] | Potency [17] | Potency [4] | Potency [5] | Potency [6] | Potency [8] | Potency [18] | Potency [9] | Potency [10] | Potency [11] | Potency [12] | max response [15] 9.54%
active: Potency [3] 39.8 µM | Potency [19] 39.8 µM

CCCCC(CC)COP(=O)(OCC(CC)CCCC)OCC(CC)CCCC (stereo unspecified)
-7.24%: max response [14]
inactive: Potency [1] > 92 µM | Potency [2] | Potency [3] | Potency [17] | Potency [4] | Potency [5] | Potency [6] | Potency [7] | Potency [8] | Potency [18] | Potency [9] | Potency [10] | Potency [11] | Potency [12] | Potency [19] | Potency [20] | Potency [13] | max response [15] -4.08% | activation [16] -1.66%

— PubChem BioAssay (NCATS)
